Screens deposited in PubChem by National Center for Advancing Translational Sciences (NCATS).
FLuc counter = inhibits or activates purified firefly luciferase, miR-21 counter-screen; purified FLuc, Km substrates, luminescence inhibition; Potency, µM (highest dose often 57.5 µM), most hits filed as inhibitors; hit rate 6.9% among 360,000; also: nearly all actives have a fitted effect of over 55% in size
Target sequence (P08659 whole entry, looked up): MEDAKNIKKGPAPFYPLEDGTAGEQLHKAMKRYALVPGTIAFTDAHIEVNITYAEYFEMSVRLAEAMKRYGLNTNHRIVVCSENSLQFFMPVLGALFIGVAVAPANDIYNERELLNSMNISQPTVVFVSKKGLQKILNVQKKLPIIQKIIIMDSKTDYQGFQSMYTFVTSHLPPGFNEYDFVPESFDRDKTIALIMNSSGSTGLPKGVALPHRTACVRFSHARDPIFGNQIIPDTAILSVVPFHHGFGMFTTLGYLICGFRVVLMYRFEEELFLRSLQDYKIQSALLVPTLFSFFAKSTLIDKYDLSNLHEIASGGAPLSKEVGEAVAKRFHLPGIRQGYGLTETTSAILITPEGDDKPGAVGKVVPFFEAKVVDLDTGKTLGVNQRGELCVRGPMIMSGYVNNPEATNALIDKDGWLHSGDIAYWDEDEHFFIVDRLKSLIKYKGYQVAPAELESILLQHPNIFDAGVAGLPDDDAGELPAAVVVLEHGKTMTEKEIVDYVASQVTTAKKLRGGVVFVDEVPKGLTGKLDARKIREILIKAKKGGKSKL
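Purified P. pyralis luciferase, 10 nM final, with Km-level 10 uM D-luciferin and 10 uM ATP in 50 mM Tris acetate pH 7.5, 10 mM Mg acetate, 0.01% Tween-20, 0.05% BSA; 6-point qHTS titration about 60 µM downward; luminescence read.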
NPC1 promoter act = activates the NPC1 promoter | Huh7 NPC1 promoter luciferase reporter, 24 h | Potency, µM (top dose mostly 9.22 µM), hits mostly activators | hit rate 2.4% among 320,000; also: nearly all actives have a fitted effect of over 60% in size
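NPC1 promoter–luciferase Huh7 cells; 24 h compound; luminescence.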
ELG1 genotoxic = induces genotoxicity in HEK293T cells with luciferase-tagged ELG1; HEK293T ELG1-luciferase reporter, luminescence, 16 h; AID 504466; Potency, µM (series often up to 46 µM), hits mostly activators; hit rate 1.3% among 330,000; also: nearly all actives have a fitted effect of over 60% in size
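Luminescence read-out: rising ELG1-luciferase signal, reflecting elevated ELG1 protein under genetic stress, flags genotoxic compounds. Cells were treated for 16 hr at 37 °C before ONE-Glo detection.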
SMN2 splice up = SMN2 splice variant enhancement | hit rate 2.8% among 210,000 | HEK293 SMN2-luciferase splicing reporter, luminescence, 30-36 h | Potency, µM (top dose mostly 46.1 µM), hits mostly activators; also: nearly all actives have a fitted effect of over 55% in size
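HEK293 cells carry an SMN2 […]–luciferase reporter in which exon 7 inclusion puts luciferase in frame. Cells were plated 10-12 h before compound addition, then incubated 30-36 h at 37C. ONE-Glo luminescence was read; sodium butyrate at 4.5 mM final served as control.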
Rab9 prom act = activates the Rab9 promoter. Huh7 Rab9 promoter-luciferase reporter, luminescence, 24 h. Potency, µM (doses to about 9.22 µM), usual class: activators. hit rate 2.8% among 320,000; also: nearly all actives have a fitted effect of over 60% in size
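Luminescence from Amplite-detected luciferase (10 minutes, ambient) reports Rab9 promoter activation. Before that, stable Rab9-luciferase Huh7 cells (1500/well, reduced-serum OP-MEM I plus 10% FBS) were exposed to compound for 24 hours at 37C.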
ELG1 DNA repair = ELG1-dependent DNA repair inhibition; HEK293T ELG1-luciferase reporter, luminescence, 16 h; DNA damage induced by 5-fluorouridine; Potency, µM (series often up to 46.1 µM), usual class: inhibitors; hit rate 2.3% among 330,000; AID 504467; also: nearly all actives have a fitted effect of over 55% in size
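Step one: seed 2,000 cells per well. Step two: pin-transfer compound or DMSO alongside 5-fluorouridine. Step three: incubate 16 hr, 37 °C, 5% CO2. Step four: add ONE-Glo, wait 30 min, read luminescence.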
Hits are given with their value; [ ] = another dose, or the depositor's remark. Hits are enriched below; roughly 9.4% of the tested compounds scored in any of these assays. Calls follow the shape of the dose curve; as a rule, active = well fitted curve in the direction sought with a large enough effect; inconclusive = small, poorly fitted or top-dose-only effect, or another doubt; inactive = no such curve, though single readings can be large; an effect the other way counts as inactive or inconclusive.

Results for Cc1nc(-c2ccc(C)c(N3CCN(C(=O)Nc4cccc(Cl)c4C)CC3)c2)no1 ?
FLuc counter: inactive

What do the screens show for `O=C(NCC(c1ccc2c(c1)OCO2)N1CCOCC1)c1ccc(F)cc1` (stereo not drawn)?
FLuc counter: inactive

How did COc1ccc(C(=O)Nc2ccccc2N2CCOCC2)cc1[N+](=O)[O-] do in these assays?
FLuc counter: inactive; NPC1 promoter act: inactive; ELG1 genotoxic: inactive; SMN2 splice up: inactive; Rab9 prom act: inactive; ELG1 DNA repair: inactive

What do the screens show for `COc1ccc(-c2nnc(SCC(=O)Nc3cc(OC)ccc3OC)nc2-c2ccc(OC)cc2)cc1`?
FLuc counter: inactive

What do the screens show for `CCOc1ccc(NC(=O)CN(C)C(=O)c2ccccc2OCCOc2ccccc2)cc1OCC`?
FLuc counter: inactive; NPC1 promoter act: inactive; ELG1 genotoxic: inactive; Rab9 prom act: inactive; ELG1 DNA repair: 12µM

Results for CC(NC(=O)CN(c1ccc(Cl)cc1Cl)S(=O)(=O)c1ccccc1)c1ccccc1 (stereo not drawn) ?
FLuc counter: inactive; SMN2 splice up: inactive

What do the screens show for `O=c1c2sccc2nc(SCc2cc(=O)n3cc(Cl)ccc3n2)n1Cc1ccccn1`?
FLuc counter: inactive; NPC1 promoter act: inconclusive; ELG1 genotoxic: inconclusive; SMN2 splice up: inactive; Rab9 prom act: 3.55µM; ELG1 DNA repair: inconclusive

How did Cc1ccc(-c2cc3ncc(C(=O)c4cc([N+](=O)[O-])ccc4O)cn3n2)cc1 do in these assays?
FLuc counter: 9.5µM; SMN2 splice up: inactive

How did COc1cc(/C=C2\C(=O)ON=C2c2ccccc2)cc(Br)c1O do in these assays?
FLuc counter: inconclusive; NPC1 promoter act: inactive; ELG1 genotoxic: inactive; Rab9 prom act: inactive; ELG1 DNA repair: inactive

Results for Cc1cccc(C(=O)Nc2cccc(OC(=O)c3cccc(C)c3)c2)c1 ?
FLuc counter: inactive; NPC1 promoter act: inactive; ELG1 genotoxic: inconclusive; SMN2 splice up: inactive; Rab9 prom act: inactive; ELG1 DNA repair: inconclusive

What do the screens show for `COc1cccc(C(=O)Nc2ccc(F)cc2F)c1`?
FLuc counter: inconclusive; NPC1 promoter act: inconclusive; ELG1 genotoxic: inconclusive; SMN2 splice up: 13µM; Rab9 prom act: inconclusive; ELG1 DNA repair: inconclusive

Results for Cc1c(C(=O)NCc2ccccc2)oc2ccc(S(=O)(=O)N3CCCC3)cc12 ?
FLuc counter: inactive; NPC1 promoter act: inactive; ELG1 genotoxic: inactive; SMN2 splice up: inactive; Rab9 prom act: inactive; ELG1 DNA repair: 14.6µM

How did C/C(=N\NC(=O)C1COc2ccccc2O1)c1ccccn1 (stereo not drawn) do in these assays?
FLuc counter: inactive; NPC1 promoter act: inactive; ELG1 genotoxic: 11.6µM; SMN2 splice up: inactive; Rab9 prom act: inactive; ELG1 DNA repair: inconclusive

Results for Cc1cc2nc(-c3cccc(NC(=O)c4ccc(Br)o4)c3C)oc2cc1C ?
FLuc counter: 4.3µM; NPC1 promoter act: inactive; ELG1 genotoxic: inactive; SMN2 splice up: inactive; Rab9 prom act: inactive; ELG1 DNA repair: inconclusive

How did COc1cc(OC)cc(C(=O)NC2CCN(CC(=O)Nc3cccc4ccccc34)CC2)c1 do in these assays?
FLuc counter: inactive; NPC1 promoter act: inactive; ELG1 genotoxic: inactive; SMN2 splice up: inactive; Rab9 prom act: inactive; ELG1 DNA repair: 12µM

How did Cc1cc(OCC(=O)Nc2c(C(=O)c3ccccc3)oc3ccccc23)cc(C)c1Cl do in these assays?
FLuc counter: inactive; SMN2 splice up: inactive

How did COc1cc(/C=C2\C(=O)ON=C2c2ccccc2)cc(Cl)c1O do in these assays?
FLuc counter: 19µM; NPC1 promoter act: inactive; ELG1 genotoxic: inactive; SMN2 splice up: inactive; Rab9 prom act: inactive; ELG1 DNA repair: inactive

Results for COC(=O)Nc1c(-c2ccccc2)nc2ccc(Cl)cn12 ?
FLuc counter: inactive; NPC1 promoter act: inactive; ELG1 genotoxic: inactive; Rab9 prom act: inactive; ELG1 DNA repair: inactive

Results for CCN(Cc1ccccc1)C(=O)c1cc(-c2ccc(OC)c(OC)c2)nc2ccccc12 ?
FLuc counter: inactive; NPC1 promoter act: inactive; ELG1 genotoxic: inactive; Rab9 prom act: inactive; ELG1 DNA repair: inactive

Results for c1csc(-c2nc3ccccc3[nH]2)c1 ?
FLuc counter: 30.1µM; NPC1 promoter act: inconclusive; ELG1 genotoxic: inactive; SMN2 splice up: 12.6µM; Rab9 prom act: inconclusive; ELG1 DNA repair: inconclusive

What do the screens show for `Cc1cc(C)c2nc(SCC(=O)N3CC(=O)Nc4ccccc43)c(C#N)cc2c1`?
FLuc counter: 12µM; NPC1 promoter act: inactive; ELG1 genotoxic: inactive; SMN2 splice up: inactive; Rab9 prom act: inactive; ELG1 DNA repair: inconclusive
